Screening data from PubChem BioAssay.
This is a sample that favours compounds with a hit; in the whole collection about 7.4% have one here.
FLuc counter – qHTS profiling assay for firefly luciferase inhibitor/activator using purifed enzyme and Km concentrations of substrates (counterscreen for miR-21 project) | Potency, µM (titrated, usually from 57.5 µM), inactives show at the top dose activity change, negative = inhibition, most hits filed as inhibitors | AID 588342, 2011 | Luciferin 4-monooxygenase (Photinus pyralis), P08659 | purified FLuc, Km substrates, luminescence inhibition | actives 6.9% (n = 360,000);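 further: plate controls were vehicle for no effect and reference inhibitor for full effect; nearly all actives have a fitted effect of over 55% in size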
Target sequence (P08659 whole entry, looked up): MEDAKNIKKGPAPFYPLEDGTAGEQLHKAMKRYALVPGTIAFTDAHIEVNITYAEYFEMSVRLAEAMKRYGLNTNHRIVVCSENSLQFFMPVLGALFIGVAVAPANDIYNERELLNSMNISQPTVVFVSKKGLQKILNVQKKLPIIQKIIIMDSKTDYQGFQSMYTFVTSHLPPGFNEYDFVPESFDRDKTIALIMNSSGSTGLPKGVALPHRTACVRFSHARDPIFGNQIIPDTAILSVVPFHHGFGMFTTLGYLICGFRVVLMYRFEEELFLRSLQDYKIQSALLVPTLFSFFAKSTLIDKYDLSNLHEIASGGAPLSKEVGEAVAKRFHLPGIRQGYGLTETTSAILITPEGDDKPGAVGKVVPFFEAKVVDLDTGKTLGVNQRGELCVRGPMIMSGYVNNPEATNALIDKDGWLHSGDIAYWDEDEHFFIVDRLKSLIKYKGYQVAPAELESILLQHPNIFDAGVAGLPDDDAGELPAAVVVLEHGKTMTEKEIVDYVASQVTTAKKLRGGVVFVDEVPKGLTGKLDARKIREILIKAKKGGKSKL
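Purified P. pyralis luciferase (10nM final) with 10uM D-luciferin and 10uM ATP (Km levels) in 50mM Tris acetate pH 7.5, 10mM Mg acetate, 0.01% Tween-20, 0.05% BSA; qHTS 6-point titration, ~60 µM downward; luminescence read.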
SMN2 splice enh – qHTS Assay for Enhancers of SMN2 Splice Variant Expression. HEK293 SMN2-luciferase splicing reporter, luminescence, 30-36 h. Potency, µM (top dose mostly 46.1 µM), for the others: at the top dose activity change, positive = activation, actives largely listed as activators. actives 2.8% (n = 210,000); further: % of control where 0% means no effect; nearly all actives have a fitted effect of over 55% in size
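qHTS luciferase splicing reporter: luminescence rises when SMN2 exon 7 is included in transfected HEK293 cells. Compound exposure lasted 30-36 h at 37C, with 4.5 mM final sodium butyrate as control, followed by a ONE-Glo read.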
ELG1 genotoxic – qHTS screen for small molecules that induce genotoxicity in human embryonic kidney (HEK293T) cells expressing luciferase-tagged ELG1 | HEK293T ELG1-luciferase reporter, luminescence, 16 h | Potency, µM (titrated, usually from 46 µM), for inactives: at the highest dose activity change, positive = activation, usual class: activators | actives 1.3% (n = 330,000) | AID 504466, 2011; further: % of control where 0% means no effect; nearly all actives have a fitted effect of over 60% in size
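ELG1-luciferase HEK293T cells, 2,000/well; compound pinned in; 16 hr, 37 °C, 5% CO2; ONE-Glo, 30 min RT; luminescence on CCD imager.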
Luc counter – Counterscreen for Luciferase (Kinase-Glo TM) Inhibition | actives 0.28% (n = 200,000) | Luciferin 4-monooxygenase (Photuris pensylvanica), Q27757 | Kinase-Glo luciferase, ATP luminescence, 8 min | Potency, µM (series often up to 38.3 µM), for inactives: at the highest dose activity change, negative = inhibition, usual class: inhibitors; further: on the % scale 0 is the no-effect control and ±100 the full control effect; nearly all actives have a fitted effect of over 60% in size
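Inhibition of Kinase-Glo luciferase light generation was assessed at 10 uM ATP in pH 7.2 imidazole buffer, with luminescence measured after eight minutes at ambient temperature.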
NPC1 prom act – qHTS Assay for NPC1 Promoter Activators; AID 485313, 2010; actives 2.4% (n = 320,000); Potency, µM (top dose mostly 9.22 µM), for inactives: at the highest dose activation, hits mostly activators; Huh7 NPC1 promoter luciferase reporter, 24 h; further: % of control where 0% means no effect; nearly all actives have a fitted effect of over 60% in size
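Quantitative HTS used a cell-based reporter: Huh7 cells stably bearing the NPC1 promoter upstream of luciferase were treated with compounds for 24 h, and promoter activation was read as luminescence.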
Rab9 promoter act – qHTS Assay for Rab9 Promoter Activators. Potency, µM (series often up to 9.22 µM), inactives show top-dose activation, negative = inhibition, actives largely listed as activators. Huh7 Rab9 promoter-luciferase reporter, luminescence, 24 h. AID 485297, 2010. actives 2.8% (n = 320,000); further: % of control where 0% means no effect; nearly all actives have a fitted effect of over 60% in size
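Measured in stably transfected Huh7 cells bearing a Rab9 promoter–luciferase construct: 24 h compound treatment at 37 °C, followed by luminescence detection.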
* = called active by the depositor; ? = inconclusive; . = no result given; [ ] = dose if it differs, or a comment. The call rests on the fitted dose curve; in most records, active means well fitted curve in the direction sought with a large enough effect; inconclusive means small, poorly fitted or top-dose-only effect, or another doubt; inactive means no such curve, though single readings can be large; an effect the other way counts as inactive or inconclusive. Potency means the concentration at half of the fitted maximal effect.

SMILES | FLuc counter | SMN2 splice enh | ELG1 genotoxic | Luc counter | NPC1 prom act | Rab9 promoter act
O=C(CSc1nc2cc(Cl)ccc2o1)NCCc1ccccc1 | 3% | . | 0% | . | 1% | -6%
CCc1ccc(S(=O)(=O)N(C(=O)Oc2ccccc2)c2ccc3oc(C)c(C(=O)OC)c3c2)cc1 | -2% | -33% | . | . | . | .
CCOc1ccc(CC(=O)NNC(=O)NC2CCCCC2)cc1 | -2% | 2% | 2% | 1% | 1% | 2%
O=C1/C(=C\Nc2ccc(OC(F)(F)F)cc2)CCN1c1ncccn1 | ? | 17% | 9.2µM* | 15% | ? | 2.5µM*
N#CCCn1c(=O)c(-c2ccccc2)nc2cnc(OCc3ccccc3)nc21 | . | -17% | . | 1% | . | .
Cc1cc2nc(-c3ccc(NC(=O)C(C)C)cc3)oc2cc1C | 0.85µM* | 2.8µM* | 0.82µM* | 4% | 0.45µM* | 0.63µM*
COc1ccc(CC(=O)Nc2ccc(-c3ccc4nnc(C)n4n3)cc2)cc1OC | 0% | 18µM* | 21µM* | 4% | -11% | -19%
CC(=O)Nc1ncc(Cc2cccc(Cl)c2Cl)s1 | 0% | -6% | 4% | 3% | -8% | 1%
Cc1ccc2nc(-c3ccc(NC(=O)c4ccc(N)cc4)c(S(=O)(=O)O)c3)sc2c1 | . | 4µM* | . | 0%[7.66 µM] | . | .
CN1CCN(C(=O)c2ccc(-c3cccs3)s2)CC1 | 11µM* | . | ? | . | 1.8µM* | 2.2µM*
CC1(C)CC(=O)c2sc(NC(=O)c3ccc4ncsc4c3)nc2C1 | 1.9µM* | 11µM* | ? | 0% | ? | ?
C/C=C1/C2C=C(C)CC1(N)c1ccc(=O)[nH]c1C2 (stereo unspecified) | . | . | . | 3%[39.9 µM] | . | .
CCOc1cccc(C2c3[nH]c4ccccc4c3CCN2C(=O)Cc2cccc(OCC)c2OCC)c1 (stereo unspecified) | -1% | -11% | . | . | . | .
Cc1ccc(C)c(NC(=O)c2cc(-c3cc(C)ccc3O)n[nH]2)c1 | 3µM* | . | ? | . | 2µM* | 26%
CC(=O)Nc1ccc2nc(NC(=O)c3ccc([N+](=O)[O-])o3)sc2c1 | 21µM* | . | -13% | . | 12% | 16%
Clc1ccccc1OCc1nnc(-c2ccccc2Br)o1 | 12µM* | ? | ? | 1% | 3.5µM* | ?
CC(=O)N1[C@H](Cc2ccccc2)C=C[C@]1(C)C(=O)O | . | -2% | . | 0% | . | .
O=C(Nc1ccc2c(c1)oc1ccc(S(=O)(=O)N3CCCC3)cc12)C1CC1 | 3% | 3% | -7% | 4% | -4% | -6%
COc1ccc(C(=O)Nc2cnc(NC(=O)c3cccs3)cc2C)cc1 | 17µM* | . | ? | . | ? | ?
CC(=O)Nc1cccc(-c2nc3ccccc3o2)c1 | 19µM* | . | ? | . | 28% | 30%
Nc1nnc(SCC(=O)Nc2ccc(Cl)cc2)s1 | -1% | . | . | . | . | .
CCCOc1ccc(OCCSc2ncccn2)cc1 | 6.7µM* | 16µM* | 10µM* | -5% | 3.2µM* | 4µM*
O=C1/C(=C/c2ccc([N+](=O)[O-])cc2)Oc2cc(O)ccc21 | 4.8µM* | . | 0% | . | 23% | -4%
Cc1ccc2oc(-c3ccc(NC(=O)c4cccnc4)cc3)nc2c1 | 6µM* | 2µM* | ? | 1% | 2.5µM* | 2.2µM*
O=C(CSc1nc2ccccc2n1Cc1cccc(C(F)(F)F)c1)NCc1ccccc1 | 5% | . | . | . | . | .
SMILES | FLuc counter | SMN2 splice enh | ELG1 genotoxic | Luc counter | NPC1 prom act | Rab9 promoter act
Cc1ccc(CNC(=O)c2ccc3c(c2)c(C)c(C)n3Cc2ccc(Cl)cc2)o1 | -11% | . | . | . | . | .
Cc1ccc(Cc2nc(-c3cccnc3)no2)cc1 | ? | 10% | 6% | -1% | 14% | 7%
c1ccc(Nc2nnc(-c3cccc4ccccc34)o2)cc1 | 2.1µM* | . | ? | . | -5% | ?
O=C(O)CCC(=O)Nc1ccc2c(c1)oc1ccccc12 | 24µM* | 17% | 15% | -1% | 2% | -5%
O=[N+]([O-])c1cc(-c2nc(-c3ccncc3)no2)ccc1Cl | -16% | -12% | -1% | -3% | 7% | -2%
Cc1ccccc1OCc1nc(-c2ccc(NC(=O)c3ccco3)cc2)no1 | 11µM* | 7.1µM* | ? | -19% | ? | ?
Cc1cc(C=O)c(C)n1-c1sc2c(c1C(=O)O)CCCC2 | 1% | -3% | 1% | -1% | -5% | -4%
Oc1ccc(-c2csc(-c3cccnc3)n2)cc1O | 17µM* | . | ? | . | 21% | -15%
COc1ccc(COC(=O)N/C=C/c2ccco2)cc1 | ? | 17% | 3% | -4% | 4% | 4%
COC(=O)N1C2CC3(C)C=C(C)OC1(C)C3c1ccccc12 (stereo unspecified) | . | -19%[9.22 µM] | . | -4%[7.66 µM] | . | .
CCOc1cc(/C=C/C(=O)c2ccc3c(c2)OCCO3)ccc1OCC(=O)N(C)C | ? | . | -8% | . | -5% | 1%
CCc1ncc(/C=C2\C(=O)Nc3ccccc32)[nH]1 | 13µM* | . | 6% | . | ? | ?
COc1cc(C(=O)n2nc(-c3ccco3)nc2NCc2ccc(Cl)cc2)cc(OC)c1OC | -2% | 8% | . | . | . | .
CCC(=O)Nc1nnc(SCC(=O)Nc2ccc3c(c2)OCCO3)s1 | -18% | . | 3% | . | -1% | .
Cc1ccc(/C=C/C(=O)N2CCc3ccccc32)o1 | 1.9µM* | . | 8.2µM* | -18% | 2.8µM* | 2.5µM*
Cc1ccc(NC(=O)/C(C#N)=C(\N)C(Cl)(Cl)Cl)nc1 | 2.1µM* | . | ? | -6% | ? | ?
Cc1ccc(/C=C(\C#N)c2nc(-c3ccc(-c4ccccc4)cc3)cs2)cc1 | -2% | -5% | . | . | . | .
O=C(O)c1cc(N/N=C/c2c(O)ccc3ccccc23)ccc1Cl | 2.4µM* | . | 15µM* | . | 1.6µM* | 1.4µM*
CCCc1nn2c(=O)cc(COC(=O)CNC(=O)COc3ccc(C)cc3)nc2s1 | 2% | . | . | . | . | .
O=C(N/N=C/c1ccc2ccccc2c1)c1ccc(COc2ccc3c(c2)CCC3)o1 | 2.7µM* | ? | ? | -1% | ? | ?
Cc1ccc(-n2nc(C(=O)Nc3cccc(C#N)c3)c3c4ccccc4n(C)c3c2=O)cc1 | 2% | 16% | . | . | . | .
COc1ccc(-c2nc3cc(C(C)C)ccc3o2)cc1NC(=O)c1ccc(C)c(Cl)c1 | -1% | 11% | . | . | . | .
Cc1nc(NCc2ccccc2)c2nc(-c3ccccc3)n(CC(C)(C)CN(C)C)c2n1 | . | -8% | . | -4% | . | .
N/C(=N\OC(=O)COc1cc(Cl)c(Cl)cc1Cl)c1ccccn1 | 2.4µM* | 11µM* | ? | -4% | 0.79µM* | 1.1µM*
